Source: PubChem BioAssay (NCATS)
Inconclusive results are not listed. Active and inactive are the calls of the source. Calls come from the whole dose curve; as a rule, active = well fitted cell-killing curve with a large enough effect; inconclusive = small, poorly fitted or top-dose-only effect; inactive = no such curve, though single readings can be large or run the other way.

Assay: qHTS of pediatric cancer cell lines to identify multiple opportunities for drug repurposing: Primary screen for Rh41 cells (AID 1347108); note: nearly all actives have a fitted effect of over 70% in size;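 for activity change, negative = cytotoxic: luminescence drop marks cytotoxic hits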
Settings: Rh41 rhabdomyosarcoma viability, CellTiter-Glo luminescence, 48 h; series mostly up to 46 µM; activity change, negative = cytotoxic: at the top concentration
Source text: Drug repurposing or repositioning has been offered as a strategy for drug development in oncology programs. This approach has special potential for childhood cancers and other rare or orphan diseases, where the expected return on new drug development has been a disincentive to pharmaceuticals. […] In this project we exploit the poly-pharmacology of drugs to discover new indications via phenotypic screening of a panel of 19 well-characterized cell lines derived from solid tumors seen in children and adolescents. The goal is to identify approved drugs with previously unrecognized anticancer properties that has the potential to reveal new mechanisms and biological processes involved in carcinogenesis or drug resistance. We employed a titration-based paradigm (quantitative high-throughput screening or qHTS), where all compounds were tested at multiple concentrations for their effect on cell viability. Concentration-response curves (CRCs) were derived directly from the primary screen, and both potency and efficacy values were used to identify compounds with robust bioactivity profiles. We screened the NIH Chemical Genomics Center (NCGC) Pharmaceutical Collection (NPC) and Mechanism Interrogation Plate (MIPE) small molecule collections of approved and investigational compounds against these cell lines; and measured metabolically active cells after 48 hours of compound treatment as a proxy for cell viability. […] Assay Submitter: Nathalia J. Martinez, National Center for Advancing Translational Sciences, National Institutes of Health, Rockville, MD, USA; email: natalia.martinez@nih.gov Shen, M et al. Quantitative high-throughput phenotypic screening of pediatric cancer cell lines identifies multiple opportunities for drug repurposing. Oncotarget 2017 Dec 19;9(4):4758-4772. PMID 29435139.
The cells were obtained from University of North Carolina (UNC), Pediatric Preclinical Testing Program (PPT), and Coriell Institute (CI). qHTS cell viability assay: Cells were assayed in growth media at a density of 500-1,000 cells/well. Five microliters of cells were dispensed into 1,536-well, white, solid-bottom, TC-treated plates (Greiner Bio One) using a multidrop dispenser and incubated at 37 degrees C, 5% CO2, under a humidified atmosphere for 5 hours. Twenty-three nanoliters of compounds and controls (neutral control DMSO or positive control bortezomib at final concentration of 2.3 µM) were subsequently transferred by Kalypsys pintool. For primary screens, the MIPE collection was tested at 11-point dilutions (final concentrations range from 0.78 nM to 46 µM) and the NPC collection at 8-point dilutions (final concentrations range from 0.59 nM to 46 µM). Compounds tested in follow-up screens were assayed at 11-point dilutions. Cells were incubated for 48 hours, followed by addition of 3 µL of CellTiter-Glo (Promega). After a 15 min incubation at room temperature, samples were analyzed for luminescence intensity using a ViewLux High-throughput CCD imager equipped with clear filters.
Potency is the fitted concentration of half-maximal effect.

Row | SMILES | Potency | activity change, negative = cytotoxic
1 | Cc1[nH]c2ccccc2c1CCNCc1ccc(C=CC(=O)NO)cc1 | 0.235 µM (active) | 
2 | CC=CC1=C(C(=O)O)N2C(=O)[C@H](NC(=O)[C@H](N)c3ccc(O)cc3)[C@@H]2SC1 |  | 10.3% (inactive)
3 | COCCOc1ccc2c(c1)ncn2-c1ccc2cccc(N3CCC(N)CC3)c2n1 | 23.5 µM (active) | 
4 | CCOC(=O)C1=C(C)NC2=C(C(=O)CC(C)(C)C2)C1c1ccc(-c2ccccc2)cc1 (stereo not given) | 18.7 µM (active) | 
5 | c1ccc2c(CCNc3ccc(Nc4ccncc4)cc3)c[nH]c2c1 | 18.7 µM (active) | 
6 | Cc1cc(C(=O)N2CCN(c3cccc(Cl)c3)CC2)n(-c2ccccc2)n1 | 2.35 µM (active) | 
7 | O=C(c1ccc(Nc2nccc(-c3cc4ccccc4s3)n2)cc1)N1CCC(N2CCCC2)CC1 | 18.7 µM (active) | 
8 | Cc1ccc(C(=O)Nc2cccc(C(F)(F)F)c2)cc1-c1ccc2nc(NCCN3CCOCC3)ncc2c1 | 14.8 µM (active) | 
9 | CC(=O)SC[C@@H](C)C(=O)N1CCC[C@H]1C(=O)N[C@@H](Cc1ccccc1)C(=O)O |  | 23.5% (inactive)
10 | Cc1cc(CN2CCN(c3c(Br)cnc4nc(-c5ccc(N6CCN(C)CC6)cc5)[nH]c34)CC2)no1 | 5.9 µM (active) | 
11 | Nc1ccc(C(=O)c2cc3c(ccc4ccccc43)[nH]2)cc1 | 4.69 µM (active) | 
12 | O=C(C=Cc1cccnc1)NCCCCC1CCN(C(=O)c2ccccc2)CC1 | 0.118 µM (active) | 
13 | CC(O)C1C(=O)N2C(C(=O)O)=C(SC3CNC(C(=O)N(C)C)C3)C(C)C12 (stereo not given) |  | 15.3% (inactive)
14 | COc1cccc2nc(-c3cccs3)nc(NN3C(=O)C=C(C)C3=O)c12 | 2.35 µM (active) | 
15 | CN1CCN(c2cc(C(=O)Nc3ccc4c(c3)-c3c(c(C(N)=O)nn3-c3ccc(F)cc3)CC4)c(Cl)cn2)CC1 | 20.9 µM (active) | 
16 | CC(C)(C)c1cc(NC(=O)Nc2ccc(-c3cn4c(n3)sc3cc(OCCN5CCOCC5)ccc34)cc2)no1 |  | -23.8% (inactive)
17 | Nc1nc(Nc2ccc(S(N)(=O)=O)cc2)nn1C(=O)c1c(F)cccc1F | 14.8 µM (active) | 
18 | Fc1cc(-c2cccc3ncc(-c4cnn(C5CCNCC5)c4)nc23)cc(F)c1CN1CCOCC1 | 23.5 µM (active) | 
19 | C#Cc1cccc(Nc2ncnc3cc(OC)c(OCCCCCCC(=O)NO)cc23)c1 | 0.372 µM (active) | 
20 | Cc1coc2c1C(=O)C(=O)c1c-2ccc2c1CCCC2(C)C |  | -24.3% (inactive)

Row | SMILES | Potency | activity change, negative = cytotoxic
21 | COc1cc2c(Oc3ccc4[nH]c(C)cc4c3F)ncnc2cc1OCCCN1CCCC1 | 18.7 µM (active) | 
22 | O=C(O)C1(Cc2cccc(Nc3nccs3)n2)CCC(Oc2cccc(Cl)c2F)CC1 (stereo not given) |  | -11.4% (inactive)
23 | CC(=O)OCC(=O)[C@@]1(O)[C@H](C)C[C@H]2[C@@H]3C=C(C)C4=Cc5c(cnn5-c5ccccc5)C[C@]4(C)[C@@H]3[C@@H](O)C[C@@]21C | 18.7 µM (active) | 
24 | COc1cc(OC2CCN(C)CC2)ccc1Nc1ncc2c(n1)n(C1CCCC1)c(=O)n2C | 18.7 µM (active) | 
25 | COc1c(OCCCN2CCOCC2)ccc2c3n(c(=NC(=O)c4cnc(N)nc4)nc12)CCN3 | 0.102 µM (active) | 
26 | Cc1cn2c(-c3cn[nH]c3)cnc2c(Nc2ccc(C(=O)N3CCNCC3)cc2F)n1 | 18.7 µM (active) | 
27 | CC(C)c1ccccc1Cc1cc(C(=O)Nc2ccc(S(=O)(=O)c3ccccc3C(C)(C)C)cc2)c(O)c(O)c1O | 18.7 µM (active) | 
28 | COc1cc2c(cc1-c1c(C)noc1C)ncc1[nH]c(=O)n([C@H](C)c3ccccn3)c12 | 9.35 µM (active) | 
29 | COc1cc(C(=O)N2CCC(N3CCN(C)CC3)CC2)ccc1Nc1ncc2c(n1)N(C)c1ccccc1C(=O)N2C | 9.35 µM (active) | 
30 | O=C(O)CCCc1c[nH]c2ccccc12 |  | 16.2% (inactive)
31 | c1cc(-c2cnn3cc(-c4ccc(OCCN5CCCCC5)cc4)cnc23)ccn1 | 9.35 µM (active) | 
32 | O=C(O)[C@H](Cc1c[nH]c2ccccc12)N1C(=O)c2ccccc2C1=O |  | 17.9% [at 92.7 µM] (inactive)
33 | CCCCc1nc2cc(C=CC(=O)NO)ccc2n1CCN(CC)CC | 0.935 µM (active) | 
34 | CC(=O)OCCN1C(=O)c2c(C)nc3ccc(S(=O)(=O)N4CCOCC4)cc3c2C1=O |  | 24.1% (inactive)
35 | Cn1cncc1[C@@](N)(c1ccc(Cl)cc1)c1ccc2c(c1)c(-c1cccc(Cl)c1)cc(=O)n2C | 14.8 µM (active) | 
36 | CN(C)Cc1c(C(=O)NCCOc2ccc(C(=O)NO)cc2)oc2ccccc12 | 1.48 µM (active) | 
37 | CNC(=O)c1cc(Oc2ccc(NC(=O)Nc3cc(C(C)(C)C)nn3-c3ccc4ncccc4c3)c(F)c2)ccn1 | 23.5 µM (active) | 
38 | COc1ccc(-n2nc(C(N)=O)c3c2C(=O)N(c2ccc(N4CCCCC4=O)cc2)CC3)cc1 |  | 32.8% (inactive)
39 | CC(NCc1ccc2c(c1)nc(NC(=O)c1ccc(-c3cn[nH]c3)s1)n2CC(C)(C)O)C(C)(C)C (stereo not given) | 0.743 µM (active) | 
40 | CNC(=O)c1nn(C)c2c1C(C)(C)Cc1cnc(Nc3ccc(N4CCN(C)CC4)cc3)nc1-2 | 11.8 µM (active) | 
